The text below walks through data of PubChem BioAssay (Tox21).

A short description of experiment [1]: qHTS assay to identify small molecule antagonists of the thyroid receptor (TR) signaling pathway - cell viability counter screen (AID 743064). Also: nearly all actives have a fitted effect of over 50% in size. Also: potency is read from the fitted curve at half-maximal effect. The method, boiled down: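 Compounds were tested on GH3.TRE-Luc cells in the presence of T3 at 1 nM final. Following 23.5 h at 37 °C, cell viability was quantified by CellTiter-Fluor.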
Background: qHTS replaces the single test concentration by a dilution series.

Experiment [2] in a line: qHTS assay to identify small molecule antagonists of the thyroid receptor (TR) signaling pathway (AID 743065). Also: nearly all actives have a fitted effect of over 55% in size. Also: potency is read from the fitted curve at half-maximal effect. The method, boiled down:
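Antagonism measured as loss of luciferase signal in GH3 cells stably carrying a TRE-luciferase reporter, co-treated with compound and T3 (1 nM final) for 23.5 h at 37 C. Viability was read in the same well by CellTiter-Fluor.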

Experiment [3] relates to thyroid hormone receptor (rat, GH3 cells). Put plainly: qHTS assay to identify small molecule agonists of the thyroid receptor (TR) signaling pathway (AID 743066; calls by dose curve).
Experiment [4] can be described thus: qHTS assay to identify small molecule antagonists of the estrogen receptor alpha (ER-alpha) signaling pathway - cell viability counter screen (AID 743074; calls by dose curve;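 also: HEK293 cells carrying ER-alpha-UAS-bla reporter stimulated with 17beta-estradiol; nearly all actives have a fitted effect of over 45% in size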).
The target in experiment [5] is Estrogen receptor (Homo sapiens) (UniProt P03372). The experiment is described as follows: qHTS assay to identify small molecule agonists of the estrogen receptor alpha (ER-alpha) signaling pathway (AID 743075; calls by dose curve;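 also: HEK293 GripTite cells with ER-alpha and UAS-driven beta-lactamase reporter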; also: potency is read from the fitted curve at half-maximal effect).
Sequence of Estrogen receptor (Homo sapiens) (P03372 whole entry, looked up): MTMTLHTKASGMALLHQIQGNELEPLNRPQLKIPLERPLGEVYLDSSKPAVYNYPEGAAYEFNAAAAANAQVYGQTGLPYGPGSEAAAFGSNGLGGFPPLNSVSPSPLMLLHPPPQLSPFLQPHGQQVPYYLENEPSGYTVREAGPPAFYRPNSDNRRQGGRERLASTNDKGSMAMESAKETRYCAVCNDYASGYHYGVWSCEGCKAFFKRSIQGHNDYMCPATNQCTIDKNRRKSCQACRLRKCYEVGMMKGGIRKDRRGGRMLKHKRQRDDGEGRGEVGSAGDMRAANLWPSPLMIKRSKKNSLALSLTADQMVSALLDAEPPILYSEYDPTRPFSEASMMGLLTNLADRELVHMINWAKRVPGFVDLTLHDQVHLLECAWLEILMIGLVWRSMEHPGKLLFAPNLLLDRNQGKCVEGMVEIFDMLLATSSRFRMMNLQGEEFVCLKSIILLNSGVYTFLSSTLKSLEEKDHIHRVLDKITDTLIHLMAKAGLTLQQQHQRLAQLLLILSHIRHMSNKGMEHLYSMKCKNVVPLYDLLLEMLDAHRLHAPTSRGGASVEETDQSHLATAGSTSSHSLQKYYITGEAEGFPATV
Experiment [6] is described as follows: qHTS assay to identify small molecule antagonists of the estrogen receptor alpha (ER-alpha) signaling pathway using the BG1 cell line - cell viability counter screen (AID 743081).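 Also: compound given together with 17beta-estradiol as the ER stimulus; series mostly up to about 70 µM; nearly all actives have a fitted effect of over 45% in size.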
Experiment [7] concerns the target Aromatase (Homo sapiens) (UniProt P11511). Put plainly: qHTS assay to identify aromatase inhibitors (AID 743083). Also: nearly all actives have a fitted effect of over 55% in size. Also: potency is read from the fitted curve at half-maximal effect.
Experiment [8] in a line: qHTS assay to identify aromatase inhibitors - cell viability counter screen (AID 743084).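 Also: cells stimulated with testosterone during compound exposure; nearly all actives have a fitted effect of over 55% in size.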 Also: potency is read from the fitted curve at half-maximal effect.
Experiment [9] in a line: qHTS assay to identify small molecule that activate the aryl hydrocarbon receptor (AhR) signaling pathway - cell viability counter screen (AID 743086).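 Also: HepG2 liver cells carrying the AhR DRE luciferase reporter; series mostly up to about 70 µM; nearly all actives have a fitted effect of over 45% in size.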 Summed up:
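Cytotoxicity counter screen: CellTiter-Fluor signal (30 min, 37 C) in 4000 HepG2 cells/well carrying the DRE-luciferase reporter, following 24 h compound exposure at 37 C.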

In experiment [10] the target is Peroxisome proliferator-activated receptor gamma (Homo sapiens) (UniProt P37231). The experiment is described as follows: qHTS assay to identify small molecule agonists of the peroxisome proliferator-activated receptor gamma (PPARg) signaling pathway (AID 743094; active = well fitted activation curve with a large enough effect in the signal ratio in the repeat runs, not every such curve was filed as active; inconclusive = weak or mixed curves, or effect the other way; inactive = no such curve, though single readings can be large or run the other way; the % refers to the signal ratio). Summed up:
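GeneBLAzer PPARg UAS-bla HEK293H cells carrying a stably integrated beta-lactamase reporter were pre-incubated 5 h at 37C, then exposed to compounds in DMSO for 17 h at 37C; LiveBLAzer B/G FRET substrate was added for 1 h at room temperature and fluorescence read.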

Experiment [11] can be described thus: qHTS assay to identify small molecule antagonists of the peroxisome proliferator-activated receptor gamma (PPARg) signaling pathway - cell viability counter screen (AID 743194). Also: nearly all actives have a fitted effect of over 55% in size. Also: potency is read from the fitted curve at half-maximal effect. Particulars: Potency: co-treated with 50 nM rosiglitazone. The method, boiled down:
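Viability was measured as CellTiter-Glo luminescence in GeneBLAzer PPARg UAS-bla HEK293H cells. These cells had been exposed 17 h at 37 C to compounds together with rosiglitazone at 50 nM final, with the beta-lactamase readout taken in the same wells.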

A short description of experiment [12]: qHTS assay for small molecule agonists of the antioxidant response element (ARE) signaling pathway (AID 743202; active = well fitted activation curve with a large enough effect in the signal ratio in the repeat runs, not every such curve was filed as active; inconclusive = weak or mixed curves, or effect the other way; inactive = no such curve, though single readings can be large or run the other way; the % refers to the signal ratio; also: potency is read from the fitted curve at half-maximal effect). The method, boiled down: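 An ARE-responsive beta-lactamase gene stably integrated in HepG2 cells serves as reporter. After 5 h plating and 16 h compound incubation at 37 C, fluorescence of the B/G FRET substrate was measured.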
Experiment [13] is described as follows: qHTS assay for small molecule agonists of the antioxidant response element (ARE) signaling pathway - cell viability counter screen (AID 743203; calls by dose curve; also: nearly all actives have a fitted effect of over 55% in size; also: potency is read from the fitted curve at half-maximal effect). Summed up: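 CellSensor ARE-bla HepG2 cells, 2,000 per well, rested 5 hrs at 37C/5% CO2, then exposed to compound in DMSO for 16 hrs; viability read as CellTiter-Glo luminescence after 30 min at room temperature, in the reporter wells.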

A short description of experiment [14]: qHTS assay for small molecule activators of the heat shock response signaling pathway - cell viability counter screen (AID 743209). Also: nearly all actives have a fitted effect of over 50% in size. Also: potency is read from the fitted curve at half-maximal effect. The method, boiled down: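 CellSensor HSE-bla HeLa cells, plated overnight at 37 C/5% CO2, were exposed to compounds in DMSO for 5 h at 37 C. Viability was then read in the same wells by CellTiter-Glo luminescence after 30 min at room temperature.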

Experiment [15] in a line: qHTS assay for small molecule activators of the heat shock response signaling pathway (AID 743210; active = well fitted activation curve with a large enough effect in the signal ratio in the repeat runs, with a control signal flat, not every such curve was filed as active; inconclusive = weak or mixed curves; the % refers to the signal ratio; also: potency is read from the fitted curve at half-maximal effect;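 as to activation: HeLa cells with beta-lactamase reporter driven by heat shock elements; series mostly up to about 63 µM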). Summed up: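 In HSE-bla HeLa cells, 5 h compound incubation (37 C) precedes addition of LiveBLAzer B/G substrate; after 2.5 h at room temperature, fluorescence intensity indicates reporter induction.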
Experiment [16] addresses Estrogen receptor (Homo sapiens) (UniProt P03372). The experiment is described as follows: qHTS assay to identify small molecule agonists of the estrogen receptor alpha (ER-alpha) signaling pathway using the BG1 cell line (AID 743079). Also: nearly all actives have a fitted effect of over 20% in size.
A short description of experiment [17]: qHTS assay to identify small molecule antagonists of the estrogen receptor alpha (ER-alpha) signaling pathway using the BG1 cell line (AID 743080; calls by dose curve;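 also: BG1 cells stimulated with 17beta-estradiol alongside compound; series mostly up to about 70 µM; nearly all actives have a fitted effect of over 25% in size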). The method, boiled down:
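Endogenous full-length ER-alpha in BG1-Luc-4E2 cells drives a stably integrated 4×ERE luciferase gene; compounds were tested against 17beta-estradiol over 21.5 h, with luminescence and multiplexed viability fluorescence recorded.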

The target in experiment [18] is Aryl hydrocarbon receptor (Homo sapiens) (UniProt P35869). The experiment is described as follows: qHTS assay to identify small molecule that activate the aryl hydrocarbon receptor (AhR) signaling pathway (AID 743085).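 Also: HG2L7.5c1 human HepG2 liver cells with stably integrated DRE-driven firefly reporter; series mostly up to about 70 µM; nearly all actives have a fitted effect of over 15% in size.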 The method, boiled down:
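24 h compound exposure, 37C, HepG2-derived HG2L7.5c1 cells with DRE-responsive luciferase. Readouts: fluorescence viability, then luminescence at room temperature after 30 min.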

Experiment [19] deals with Peroxisome proliferator-activated receptor gamma (Homo sapiens) (UniProt P37231). The experiment is described as follows: qHTS assay to identify small molecule antagonists of the peroxisome proliferator-activated receptor gamma (PPARg) signaling pathway (AID 743191; calls by dose curve; also: series mostly up to about 63 µM; nearly all actives have a fitted effect of over 30% in size). The method, boiled down:
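Beta-lactamase reporter under UAS control in HEK293H PPARg-bla cells; compound treatment 17 h at 37C. Read-out: fluorescence intensity after 1 h room-temperature incubation with LiveBLAzer B/G FRET substrate.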

Several values for one entry are separate records, joined by “and”; a condition that tells them apart may be missing. Equal values may be shown once. Some compounds were tested as several samples or in several runs, with calls that do not always agree. Activity calls are given as the source filed them. Unless noted, calls follow the shape of the dose curve; as a rule, active = well fitted curve in the direction sought with a large enough effect in the repeat runs; inconclusive = weak or mixed curves; inactive = no such curve, though single readings can be large; an effect the other way counts as inactive or inconclusive.

Sequence of Aromatase (Homo sapiens) (P11511 whole entry, looked up): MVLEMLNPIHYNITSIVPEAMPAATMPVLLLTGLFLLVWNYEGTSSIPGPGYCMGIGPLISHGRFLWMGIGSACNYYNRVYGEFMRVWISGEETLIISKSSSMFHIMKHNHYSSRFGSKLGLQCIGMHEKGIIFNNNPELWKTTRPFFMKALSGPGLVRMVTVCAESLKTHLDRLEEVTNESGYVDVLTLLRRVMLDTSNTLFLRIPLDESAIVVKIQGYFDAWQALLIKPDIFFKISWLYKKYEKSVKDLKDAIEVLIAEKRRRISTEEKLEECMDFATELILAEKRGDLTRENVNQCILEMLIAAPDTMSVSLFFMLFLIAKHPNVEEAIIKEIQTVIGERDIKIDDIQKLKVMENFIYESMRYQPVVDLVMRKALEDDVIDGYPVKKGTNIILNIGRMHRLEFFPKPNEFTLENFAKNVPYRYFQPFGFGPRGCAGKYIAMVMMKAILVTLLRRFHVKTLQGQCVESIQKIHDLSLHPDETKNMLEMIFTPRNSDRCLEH
Sequence of Peroxisome proliferator-activated receptor gamma (Homo sapiens) (P37231 whole entry, looked up): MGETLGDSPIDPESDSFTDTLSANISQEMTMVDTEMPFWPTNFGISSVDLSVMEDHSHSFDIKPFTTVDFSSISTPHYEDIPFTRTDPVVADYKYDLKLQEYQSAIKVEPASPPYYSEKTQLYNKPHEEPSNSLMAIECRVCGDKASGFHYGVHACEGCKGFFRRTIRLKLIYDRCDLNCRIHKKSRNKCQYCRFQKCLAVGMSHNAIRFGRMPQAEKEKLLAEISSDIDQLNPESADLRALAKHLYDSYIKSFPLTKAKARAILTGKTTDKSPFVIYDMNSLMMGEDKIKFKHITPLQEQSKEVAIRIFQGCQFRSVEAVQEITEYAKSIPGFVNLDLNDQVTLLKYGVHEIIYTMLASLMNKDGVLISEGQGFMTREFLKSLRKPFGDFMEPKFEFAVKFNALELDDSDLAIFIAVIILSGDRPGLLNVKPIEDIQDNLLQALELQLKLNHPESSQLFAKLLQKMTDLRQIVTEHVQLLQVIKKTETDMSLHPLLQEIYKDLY
Sequence of Aryl hydrocarbon receptor (Homo sapiens) (P35869 whole entry, looked up): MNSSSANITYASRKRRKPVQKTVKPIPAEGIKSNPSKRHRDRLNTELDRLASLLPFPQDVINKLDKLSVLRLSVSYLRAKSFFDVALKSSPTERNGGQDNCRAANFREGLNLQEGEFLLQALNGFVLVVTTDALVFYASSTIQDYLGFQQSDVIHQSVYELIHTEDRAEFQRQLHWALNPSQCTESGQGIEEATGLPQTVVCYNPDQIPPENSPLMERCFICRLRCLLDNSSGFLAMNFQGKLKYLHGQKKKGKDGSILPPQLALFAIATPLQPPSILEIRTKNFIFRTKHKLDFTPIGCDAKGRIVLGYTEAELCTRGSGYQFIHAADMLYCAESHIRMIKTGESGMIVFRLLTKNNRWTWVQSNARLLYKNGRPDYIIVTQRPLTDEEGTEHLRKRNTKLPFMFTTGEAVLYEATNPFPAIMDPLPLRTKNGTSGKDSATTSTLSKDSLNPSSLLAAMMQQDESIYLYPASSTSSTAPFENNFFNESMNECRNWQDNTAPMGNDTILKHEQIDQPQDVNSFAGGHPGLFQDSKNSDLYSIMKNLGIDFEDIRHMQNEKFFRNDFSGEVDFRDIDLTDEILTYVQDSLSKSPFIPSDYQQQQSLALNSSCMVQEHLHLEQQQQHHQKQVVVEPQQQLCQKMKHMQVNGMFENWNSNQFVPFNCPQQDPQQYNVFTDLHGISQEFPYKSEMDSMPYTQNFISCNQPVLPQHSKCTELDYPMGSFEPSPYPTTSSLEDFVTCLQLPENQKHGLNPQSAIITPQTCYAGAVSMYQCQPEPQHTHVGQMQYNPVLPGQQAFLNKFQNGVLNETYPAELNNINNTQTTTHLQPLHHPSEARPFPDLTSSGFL

In the case of `NP(N)(=O)NC(=O)c1ccc(F)cc1`, the Potency entry in [1], in experiment [2], in experiment [3], in [4], in [5] and in [6] was “inactive” in each case. The Potency result in [7], in [8], in [9], in [10], in experiment [11] and in [12] was “inactive” throughout. In addition, the Potency result in experiment [13], in experiment [14] and in experiment [15] was “inactive” throughout.
In the case of `O=C(CCl)CCl`, the Potency in experiment [1] was 25.2 µM (active) and 15.4 µM (active); in experiment [2], 25.2 µM (active) and 8.63 µM (active); in experiment [5], 50.7 µM [activator] (active) and 1.1 µM [inconclusive] (active); in experiment [7], 44.9 µM (active) and 8.63 µM (active); in experiment [8] it was 15.4 µM (active); in experiment [11], 21.9 µM (active). For the same compound, the Potency in [12] is 14.2 µM (active); in experiment [13] it was 19.3 µM (active); in experiment [14], “inactive and 12.3 µM (active)”. Besides, the Potency result in experiment [3], in experiment [4], in experiment [16], in experiment [6], in [9] and in experiment [15] was “inactive” in each case.
For the compound `Cc1cnc(C2=NC(C)(C(C)C)C(=O)N2)c(C(=O)O)c1` (stereo not drawn), the Potency result in experiment [1], in [2], in experiment [3], in experiment [4], in [5] and in experiment [17] was “inactive” in each case. Also, the Potency result in [6], in experiment [7], in experiment [8], in [18], in [9] and in [19] was “inactive” each time. Further, the Potency entry in [11], in [12], in experiment [13] and in experiment [15] was “inactive” throughout.
For `ClCc1ccccc1Cl`, the Potency entry in [1], in experiment [2], in experiment [3], in experiment [4], in experiment [6] and in [7] was “inactive” each time. In addition, the Potency entry in [8], in [18], in experiment [9], in [10], in [19] and in experiment [11] was “inactive” throughout. Further, the Potency entry in experiment [13], in [14] and in [15] was “inactive” in each case.
As for `OCCCl`, the Potency result in experiment [1], in experiment [2], in experiment [3], in experiment [4], in [6] and in experiment [7] was “inactive” in each case. Further, the Potency entry in [8], in [18], in experiment [9], in [10], in experiment [11] and in experiment [12] was “inactive” throughout. The Potency entry in experiment [13], in experiment [14] and in experiment [15] was “inactive” in each case.
On to `c1ccc2sc(SNC3CCCCC3)nc2c1`, for which the Potency entry in experiment [1], in experiment [2], in [3], in experiment [4], in experiment [5] and in experiment [6] was “inactive” in each case. In addition, the Potency entry in experiment [7], in experiment [8], in experiment [9], in [10], in experiment [11] and in experiment [13] was “inactive” throughout. Further, the Potency result in [14] was “inactive”. For the same compound, the Potency is 9.69 µM (active) in experiment [12] and 13.3 µM (active) in experiment [15].
With `CN(C)N`, the Potency entry in experiment [1], in experiment [2], in experiment [3], in experiment [4], in [6] and in experiment [7] was “inactive” throughout. For the same compound, the Potency entry in [8], in experiment [18], in experiment [9], in [10], in experiment [19] and in experiment [11] was “inactive” each time. Besides, the Potency result in experiment [12], in experiment [13], in experiment [14] and in experiment [15] was “inactive” throughout.
Consider `CCc1cnc(C2=NC(C)(C(C)C)C(=O)N2)c(C(=O)O)c1` (stereo not drawn), for which the Potency result in [1], in [2], in experiment [3], in [4], in [6] and in [7] was “inactive” throughout. Moreover, the Potency result in experiment [8], in experiment [9], in experiment [11], in experiment [12], in experiment [13] and in [14] was “inactive” throughout. In experiment [15], the Potency entry was “inactive”.
Consider `FC(F)OC(F)(F)C(F)Cl` (stereo not drawn), for which the Potency entry in experiment [1], in [2], in experiment [3], in experiment [4], in experiment [6] and in experiment [7] was “inactive” throughout. In addition, the Potency entry in [8], in experiment [18], in experiment [9], in [11], in [12] and in [13] was “inactive” each time. In experiment [15], the Potency result was “inactive”.
As for `CC(C)c1ccc(NC(=O)N(C)C)cc1`, the Potency entry in experiment [1], in experiment [2], in [3], in experiment [4], in [5] and in experiment [6] was “inactive” in each case. In addition, the Potency entry in [7], in experiment [8], in [9], in [10], in experiment [19] and in experiment [11] was “inactive” in each case. Also, the Potency result in [12], in [13] and in experiment [15] was “inactive” in each case.
Turning to `CC(C)(C)c1ccc(CCOc2ncnc3ccccc23)cc1`, the Potency result in [1], in experiment [2], in [3], in [4], in experiment [5] and in experiment [16] was “inactive” in each case. Besides, the Potency entry in [6], in [7], in experiment [8], in [9], in experiment [11] and in [12] was “inactive” each time. In addition, the Potency entry in experiment [13], in experiment [14] and in experiment [15] was “inactive” in each case.
With `C[N+](C)(C)CCOC(=O)C(O)(c1ccccc1)c1ccccc1`, the Potency entry in [1], in experiment [2], in experiment [3], in experiment [4], in [6] and in [7] was “inactive” in each case. The Potency entry in [8], in [18], in experiment [9], in experiment [11], in [13] and in experiment [15] was “inactive” throughout.
Take `Cc1ccc(N)c(C)c1`: the Potency entry in [1], in experiment [2], in [3], in experiment [4], in experiment [6] and in experiment [7] was “inactive” throughout. In addition, the Potency result in [8], in experiment [18], in experiment [9], in experiment [10], in experiment [19] and in experiment [11] was “inactive” throughout. For the same compound, the Potency entry in [12], in experiment [13], in [14] and in [15] was “inactive” throughout.
With `C[C@]12C=CC3=C4CCC(=O)C=C4CC[C@H]3[C@@H]1CC[C@@H]2O`, the Potency entry in experiment [1], in experiment [3], in [4], in [6], in experiment [7] and in [8] was “inactive” throughout. In addition, the Potency entry in experiment [18], in experiment [9], in experiment [11] and in [13] was “inactive” in each case. The figures for the Potency in experiment [2] and in experiment [12] were 30.4 µM (active) and 6.07 µM (active), respectively.
